Measurements as given in the supplement of paper PMC5499739.
In all, about 16,000 sequences were measured (“Z-score”: median about -0.37, highest 2% from about 3.2 on). Only a selection was taken, and the highest values are over-represented in it overall.

Test system: RBM10 RRM1-ZnF (GST-tagged construct)
Experiment: RNAcompete 7-mer binding Z-score; higher = stronger binding preference
Description: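 RNAcompete: 20 pmol GST-tagged RBM10 RNA-binding constructs were incubated with a designed RNA pool of about 241,000 sequences up to 41 nt (1.5 nmol) on glutathione beads for 30 min at 4 °C and washed. Bound RNAs were identified by microarray hybridisation. Each RNA 7-mer is scored by a one-sided Z-score of its enrichment, computed over probes that contain the 7-mer within longer pool sequences.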

Row | Sequence | RNAcompete 7-mer binding Z-score
1 | AGGAGGG | 3.53
2 | UCUUAUC | -0.86
3 | UGGGUAC | 2.69
4 | AGGGAUG | 4.59
5 | AUUGGGA | 2.83
6 | GAAUGCU | -0.184
7 | GGGGUUC | 1.79
8 | CGGGGUU | 2.77
9 | GCCUGCU | -0.724
10 | AUGUGGC | 0.586
11 | AUGGAAG | 3.6
12 | AGGAUGG | 3.77
13 | CUAUUGC | -0.714
14 | GCAGCGC | -0.178
15 | GGGGCGU | 2.64
16 | AUCGGGU | 1.7
17 | AGGGGAG | 2.9
18 | AGGGUGC | 2.6
19 | GGGAGGU | 3.68
20 | ACGGUUG | 1.78
21 | AAGGGCU | 1.62
22 | GAGGAUG | 3.1
23 | UCUCCCC | -0.587

Row | Sequence | RNAcompete 7-mer binding Z-score
24 | GCUGGGG | 2.64
25 | AAAGGAG | 3.8
26 | GAAGACG | 1.09
27 | CCCACUG | -0.483
28 | UAGCGAU | -0.194
29 | ACUAUAC | -0.642
30 | AGGGGUG | 3.85
31 | GGGUAAC | 2.4
32 | CGUUUGG | 0.296
33 | ACCAGGA | 0.823
34 | GCACCCU | -0.496
35 | ACGGGUG | 3.39
36 | CGGUAGG | 1.82
37 | GUUGAGC | 0.706
38 | GAGGAAU | 1.58
39 | UGGUGUG | 2.77
40 | AGGGUGG | 4.42
41 | GGGGGAU | 3.32
42 | GGGGGUG | 4.02
43 | GGGUUAC | 2.16
44 | GCGGUUG | 1.42
45 | UGGGCGC | 1.16
46 | GGUGGUU | 2.61

Row | Sequence | RNAcompete 7-mer binding Z-score
47 | UGUCUCG | -0.649
48 | AUGCAAG | 0.472
49 | AUGGAGA | 2.62
50 | UUGUGGG | 2.83
51 | CACCGCG | 0.069
52 | GUGGGCA | 3.06
53 | GUCUGAC | -0.529
54 | UUUAUGG | 0.303
55 | AUGGACA | 1.95
56 | GGACAAU | 0.927
57 | CGAACGG | 1.21
58 | UGGGUCU | 1.12
59 | UAGGGUC | 1.55
60 | UGGGAGC | 2.86
61 | CGGGAAU | 1.68
62 | GGGUUGA | 3.8
63 | AAACCAC | -0.519
64 | GCGGGGU | 3.75
65 | GGCUUAG | 0.527
66 | AGGUAGG | 3.53
67 | GAGGAAA | 2.27
68 | UGGAUAA | 1.15
69 | UCCAGUU | -0.639

Row | Sequence | RNAcompete 7-mer binding Z-score
70 | GGAGAGG | 3.41
71 | AAUGCGC | -0.428
72 | UGGGUUG | 3.04
73 | AGGGUAA | 4.13
74 | GUCUCAU | -0.642
75 | CGGUGGU | 1.64
76 | UGGGGUU | 3.29
77 | CAGCCUG | -0.513
78 | UGGGAGU | 2.27
79 | GAGCGGA | 3.98
80 | CCGGGUA | 0.625
81 | GGAUAGG | 4.11
82 | UCCCUUU | -0.912
83 | AGGAAUG | 2.25
84 | UCACUUC | -0.824
85 | UACCAAC | -0.668
86 | UAGGGGU | 3.9
87 | UGGUGGG | 4.74
88 | CAAGGAA | 1.48
89 | CGCUUAU | -0.649
90 | GAAAGUU | 0.225
91 | GCCAGCG | -0.0544
92 | AUAGGGC | 1.72

Row | Sequence | RNAcompete 7-mer binding Z-score
93 | UAGAACU | -0.155
94 | GUAUGUG | 1.07
95 | AAAUGGU | 2.86
96 | UUUGGGG | 2.72
97 | AAAGGUG | 3.71
98 | CCAGGGU | 1.29
99 | UGGAUUC | -0.0414
100 | CUGUUCU | -0.847
101 | UGACCCC | -0.246
102 | UCCUUGC | -0.733
103 | GCGAAGG | 2.06
104 | CUGGGAG | 1.66
105 | AGUGGGU | 3.49
106 | UGACUCA | -0.48
107 | GGGAGCC | 0.917
108 | GGGUGAC | 3.04
109 | CAUAACA | -0.444
110 | GUAUGGA | 2.12
111 | GUGGGAC | 2.35
112 | ACGCCAU | -0.665
113 | CGGGGGA | 3.17
114 | AGGAGGU | 2.47
115 | GUUCGGC | -0.0869

Row | Sequence | RNAcompete 7-mer binding Z-score
116 | GGGAAGU | 3
117 | CCACUGG | -0.152
118 | AGUCGUG | 0.124
119 | GCGGGGG | 3.94
120 | UGUCGUA | -0.311
121 | GGUAGCG | 1.67
122 | GGCGGGG | 3.96
123 | UGAAGGC | 1
124 | GAGCGAC | 0.192
125 | GUUUUGG | 1.15
126 | UUGGGGG | 3.56
127 | UGACACG | 0.0138
128 | CAGGGUA | 2.99
129 | UAAAUAU | -0.425
130 | UGUCUCU | -0.649
131 | UGUUUAG | -0.0155
132 | AACGUCA | -0.574
133 | AUGAGGC | 0.969
134 | GUGGAGU | 2.67
135 | AGGGAAU | 3.05
136 | AUAGGCA | 0.686
137 | GGGACGG | 3.45
138 | CGGAUGG | 2.38

Row | Sequence | RNAcompete 7-mer binding Z-score
139 | AGGGGUU | 2.52
140 | UUAGGGG | 2.4
141 | GCGUGGG | 3.53
142 | GAAGUGG | 3.46
143 | UCGGGUA | 1.4
144 | GAAGGUA | 3.84
145 | AGGAGGC | 1.37
146 | GUCGGCU | -0.0252
147 | CACAACA | -0.363
148 | AGAGCUG | 0.163
149 | UAGGGUA | 3.47
150 | CAUUCUU | -0.789
151 | GGGUGAA | 3.87
152 | ACCGUAU | -0.746
153 | GGGAGGA | 3.47
154 | AUGGGAA | 3.97
155 | CCACGUA | -0.578
156 | UUGGGAU | 2
157 | GGGGAUA | 3.45
158 | UAGGGGG | 3.97
159 | AACUUCC | -0.919
160 | CUAGGAG | 0.608
161 | GGGGCGA | 2.46

Row | Sequence | RNAcompete 7-mer binding Z-score
162 | GGGUAGG | 4.65
163 | CUGGGUG | 1.83
164 | UGAGCGG | 2.38
165 | CUGUCGG | -0.305
166 | GUGGGCC | 1.46
167 | AAGGUGA | 3.66
168 | CAACGAU | -0.409
169 | AAAUCCC | -0.86
170 | CGGUUAG | 0.881
171 | ACAACCA | -0.464
172 | UGGAGGU | 2.84
173 | AAGGUGC | 2.39
174 | CUCGCAG | -0.11
175 | UAUGUGA | 0.118
176 | CGCGGCG | 1.25
177 | CCUGCGG | 0.27
178 | AAGGUAU | 2.13
179 | GCACACU | -0.295
180 | GGAGAGA | 1.46
181 | AGGGGUC | 1.98
182 | GGGUGGG | 4.82
183 | GGGGGUC | 2.18
184 | AGUAGGA | 2.8
